In all, about 48,000 compounds went through this assay and about 13,000 (27%) showed an effect of 50% or more. Some of the results follow.
test system: Wolbachia pipientis; experiment: Anti-Wolbachia Cell-Based Screen; type: functional; parameters: scale not given: in the data most compounds retested in dose-response had high values; conditions: 5 µM

| Compound | Percent Effect |
| --- | --- |
| O=C(Nc1ccn(Cc2cccc3cccnc23)n1)C1COCCO1 (stereo not given) | -13.67% |
| CN1CC(NC(=O)CCOc2cccc(Cl)c2)CC1=O (stereo not given) | -1.154% |
| Cn1c(CO[C@H]2CN(S(C)(=O)=O)C[C@H]2F)nc2ccccc21 | 0.03029% |
| Cc1nc(CNC(=O)NC2CCN(c3cccc(Cl)c3)C2)no1 (stereo not given) | 1.056% |
| CN(C)C(=O)Cn1ccc2cc(NC(=O)N3CCSCC3)ccc21 | -2.006% |
| Oc1nc(N2CCOCC2)nc2c1CCN(Cc1ccc(F)cc1)CC2 | 116.9% |
| c1csc(CCNc2nc(-c3ccncc3)nc3c2CCNCC3)c1 | -1.817% |
| O=C(NCc1ccc(Br)cc1)NCC1CCOC1 (stereo not given) | -13.61% |
| CCn1ncc(-c2nc3c[nH]n(CC)c-3n2)c1C | -16.08% |
| O=C(O)C1(Oc2cccc(F)c2)CCN(c2ccncc2)CC1 | -29.88% |
| CCN(Cc1csc(CS(C)(=O)=O)n1)c1cccc(CO)c1 | 6.548% |
| O=C(NCCCn1nc2ccccn2c1=O)NC1CCC(O)CC1 (stereo not given) | -5.846% |
| CS(=O)(=O)N1CCC(NC(=O)COc2ccc(Cl)cc2)CC1 | 131.2% |
| CC(NC(=O)Cn1cccnc1=O)c1ccc(C(F)(F)F)cc1 (stereo not given) | -2.849% |
| COCCN(C)C[C@H]1C[C@@H](CO)CN(C(=O)c2ccn(C)c(=O)c2)C1 | 96.22% |
| CCc1ccc(C(=O)O)cc1S(=O)(=O)N(C)c1cccc(C)c1 | -14.76% |
| O=C(NC1CC1)C1CN(c2nc3ccccc3s2)CCN1 (stereo not given) | -6.534% |
| Cn1cc(CN2CCCN(C(=O)c3cn4ccccc4n3)CC2)cn1 | 23.55% |
| CC(C)N(CCNCc1ccc(C#N)cc1)C1CC1 | -21.35% |
| O=C(O)C(F)(F)F.O=C(O)C(F)(F)F.c1csc(CN2CCC3(CCCN3CC3CC3)CC2)n1 | 0.06996% |
| CC(C)N1CCCC(c2cc(C(F)(F)F)nc3nccn23)C1 (stereo not given) | 97.97% |
| CCC(C)(C)NC(=O)Cn1cc(C(N)=O)c(-c2ccccc2)n1 | -8.057% |
| Cn1nc(C2CC2)c2c1NC(=O)CC2c1cc(CN2CCCC2)cs1 (stereo not given) | -26.2% |
| Cc1csc(CN(C)C(=O)C2CCC(=O)N(CCN(C)C)C2)n1 (stereo not given) | 2.129% |
| CN(C)Cc1cc(C2CCN(C(=O)C3CC34CCC4)CC2)nn1C.Cl (stereo not given) | 106.1% |

| Compound | Percent Effect |
| --- | --- |
| O=C(NCc1nc(NC2CCCC2)c2cc(Cl)ccc2n1)c1ccoc1 | 13.57% |
| Cc1cc(NC(N)=O)ccc1C(=O)N(C)C | 10.57% |
| Cc1ccc(C(=O)N2C[C@@H](C(=O)O)[C@H](c3ccncc3)C2)cc1F | 1.77% |
| CN1[C@H](CN2CCCC2)C[C@@H]2CN(C(=O)c3cnccn3)CC[C@@H]21 | 120.7% |
| Cc1ccccc1CN1CCN(CC(=O)Nc2cccnc2)CC1 | 7.585% |
| CC(=O)Nc1ccc2nc(-c3nccn3C[C@@H]3CCCO3)ccc2c1 | -0.02427% |
| COCCn1ccc(NC(=O)Nc2ccc(C)cc2)n1 | 3.618% |
| CN(Cc1ccsc1)C(=O)CN1CCCC1Cn1cccn1 (stereo not given) | -10.05% |
| Cc1cnc(N2CCC3(CCCN(c4ncc(F)cn4)C3)C2)nc1 (stereo not given) | 103% |
| NC(=O)C1CN(C(=O)C2(c3ccc(F)cc3F)CCCC2)CCO1 (stereo not given) | -8.523% |
| CCC(CC)c1cc(CNC(=O)N2CCC[C@@H]2CO)on1 | -2.754% |
| CC(Cc1ccco1)NC(=O)C1=NN(c2ccccc2)C(=O)CC1 (stereo not given) | -5.577% |
| CC(NC1(CNS(C)(=O)=O)CCOCC1)c1ccccc1 (stereo not given) | 3.887% |
| O=C(Cn1cncn1)NCC1CCN(Cc2ccccc2Cl)CC1 | -9.372% |
| Cn1ccnc1CN1CCCC(CCc2ccc(F)c(F)c2)C1 (stereo not given) | 5.156% |
| c1cc(N2CCCCC2)ccc1-c1noc(CN2CCOCC2)n1 | 101.7% |
| CC(C)c1nc(CNC(=O)c2ccc(C(C)N3CCCCC3)o2)cs1 (stereo not given) | 4.315% |
| Cc1ncsc1CCC(=O)NCc1cc2n(n1)CCN(C(=O)N(C)C)C2 | -5.05% |
| O=C1OCCN1CCCN1CCCC1c1ccc(O)cc1 (stereo not given) | -23.79% |
| COC1CCN(C(=O)C2CCCC2)CC(=O)N(C)c2ccccc21 (stereo not given) | 111% |
| O=C1CCCN1Cc1ncn2c1CN(C(=O)Cc1cccs1)CCC2 | 106.6% |
| CSCCC(C)(O)CNC(=O)c1ccsc1 (stereo not given) | -0.07665% |
| O=C(CC1CC1)N[C@@H]1CN(C(=O)c2cccs2)C[C@@H]2CCCO[C@@H]21 | 73.18% |
| CC(Nc1nc2c(cnn2C)c(=O)[nH]1)c1ccc2c(c1)CCCC2 (stereo not given) | 4.227% |
| Fc1cnc(N2CCCn3c(nnc3Cn3cccn3)C2)nc1 | -21.77% |

Source: ChEMBL document CHEMBL3988442, “University of Dundee, Small-Polar-MMV Screening Library” (2021)
